Screening data as filed in PubChem.
A selection: hits, their analogues and other compounds. The true share with any hit is near 1.2%.
Apoferritin bind – candidate novel general anesthetic via apoferritin binding | Potency, µM (doses to about 77.5 µM), for the others: at the highest dose activity change, negative = displacement, usual class: inhibitors | P02791 | apoferritin/1-aminoanthracene competitive binding, fluorescence | actives 0.074% (n = 350,000); further: potency means the concentration at half of the fitted maximal effect; on the % scale 0 is the no-effect control and ±100 the full control effect; nearly all actives have a fitted effect of over 20% in size
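In PBS, apoferritin at 10 uM is loaded with 1-AMA from a 50% saturated solution. After 10 min of compound exposure at ambient temperature, reduced 535 nm fluorescence indicates probe displacement.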
KCNH2 WT inh – inhibitors of human wildtype KCNH2 potassium channel; actives 0.37% (n = 340,000); Q12809; activity change, % at 1.84 µM; U2OS, BacMam KCNH2, thallium flux FluxOr; active compounds read low;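 active means maximum activity change below -70%; inconclusive means maximum activity change between -70% and -50%; inactive means maximum activity change above -50%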; further: on the % scale 0 is the no-effect control and ±100 the full control effect
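U2OS cells transduced with wild-type KCNH2 virus are loaded with FluxOr dye for 45 min, and thallium flux is measured in kinetic reads before and after stimulation buffer. Rate constants are normalized to DMSO controls.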
KCNH2 3.1 block – KCNH2 3.1 (human) potassium channel inhibition; U2OS KCNH2 3.1, thallium flux FluxOr; active compounds read low; activity change, % (tested at about 1.8 µM); actives 0.95% (n = 340,000); AID 720553;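 active means maximum activity change below -70%; inconclusive means maximum activity change from -70% to -50%; inactive means maximum activity change above -50%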;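 further: thallium influx rate constant from kinetic fluorescence after stimulation buffer; on the % scale 0 is the no-effect control and ±100 the full control effect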
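Steps: virus added to U2OS suspension (4 h, RT, dark); medium with 10% FBS added, cells plated, 37 C overnight; FluxOr/Red40 loading buffer 45 min RT; stimulation buffer, 2 min kinetic read; rate constant normalized.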
S-ASM inh – inhibitors of human secretory acid sphingomyelinase. AID 504937. placental ASM, HMU-PC fluorogenic substrate, 60 min. P17405. actives 0.006% (n = 340,000). Potency, µM (titrated, usually from 57.5 µM), without a hit: at the highest dose activity change, negative = inhibition, hits mostly inhibitors; further: potency means the concentration at half of the fitted maximal effect
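Steps: dispense placental human ASM, pin compound, wait 10 min at room temperature, add HMU-PC0 substrate at 9 uM final, incubate 60 min at 37 °C, add stop solution raising pH to 10, read fluorescence.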
mIDH1 inhibitor – human IDH1 R132H inhibition. O75874. actives 0.093% (n = 390,000). Potency, µM (highest dose often 76.6 µM), for the others: top-dose activity change, negative = inhibition, actives largely listed as inhibitors. IDH1-R132H enzyme, NADPH consumption, diaphorase/resazurin fluorescence; further: potency means the concentration at half of the fitted maximal effect; on the % scale 0 is the no-effect control and ±100 the full control effect; nearly all actives have a fitted effect of over 65% in size
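IDH1-R132H (0.5 ug/mL) preincubated 30 min with compound, then NADPH (0.016 mM) and alpha-KG (2 mM) added; 80 min at RT, pH 7.5. Remaining NADPH coupled via diaphorase/resazurin to fluorescence (540/590 nm); concentration-response curves normalized to no-enzyme control.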
* = called active by the depositor; ? = inconclusive; · = not tested or not shown; [ ] = another dose, or the depositor's remark. Unless noted, the call rests on the fitted dose curve; in most records, active means well fitted inhibition curve with a large enough effect; inconclusive means small, poorly fitted or top-dose-only effect; inactive means no such curve, though single readings can be large or run the other way.

SMILES	Apoferritin bind	KCNH2 WT inh	KCNH2 3.1 block	S-ASM inh	mIDH1 inhibitor
Cc1cc2nc(SCC(=O)Nc3ccccc3C(=O)O)[nH]c2cc1C	-2%	6	-138*	11%	5%
CO[C@@H]1/C=C\CC(=O)N[C@@H](C)C(=O)OC[C@H](NS(=O)(=O)c2ccc(C)cc2)[C@H](C)/C=C\CC(=O)OC[C@H]1C	1%[15.3 µM]	·	·	·	·
Cc1cc2c(cc1S(=O)(=O)Nc1ccc(C(C)C)cc1)OCCN2C	32%	·	·	·	-8%
CCc1ccccc1OCC(=O)Nc1ccc(S(=O)(=O)Nc2nc(C)cc(C)n2)cc1	-5%	·	·	·	-20%
Cc1ccc(-n2cc(CNCCn3nc(C)cc3C)c(-c3ccc(F)cc3)n2)cc1	-14%	-29	-79*	-1%	7%
N#C/C(=C\c1ccc(-c2ccccc2[N+](=O)[O-])o1)C(=O)N1CCOCC1	?	0	-79*	-4%	-13%
O=[N+]([O-])c1ccc(N2CCN(c3ccc([N+](=O)[O-])cc3CO)CC2)c(CO)c1	8%	?	-89*	-9%	2%
CCOC(=O)c1cc(C)n(CC2CCC(C(=O)Nc3cc(OC)cc(OC)c3)CC2)c1C (centres undefined)	86%	·	·	·	11%
Cc1ccc(-c2noc(CSc3nnc(Cc4ccccc4)n3-c3ccc(Cl)cc3)n2)cc1	-10%	4	-74*	-27%	3%
Cc1cc(NC(=O)COC(=O)CC2CCCC2)c([N+](=O)[O-])cc1C	?	-13	-72*	-5%	0%
OCCN1CCN(C(c2cccs2)c2ccc3cccnc3c2O)CC1 (centres undefined)	32µM*	·	·	·	·
O=C(C1=C(O)C(=O)N(CCc2ccccc2)C1c1cccs1)c1ccco1 (centres undefined)	-16%	-1	-124*	-1%	23%
CC(C)c1ccc(C(=O)Nc2ccc(CN3CCOCC3)cc2)cc1	-2%	9	-76*	2%	9%
COc1cccc(-c2nc(SCC(=O)NCc3ccco3)c3c(=O)n(C)c(=O)n(C)c3n2)c1	-5%	·	·	·	·
CCOc1ccc2c(c1)c(=O)c(S(=O)(=O)c1ccc(Cl)cc1)cn2Cc1ccccc1C	-3%	·	·	·	-13%
O=C(Nc1ccc(N2CCN(C(=O)c3ccc(Cl)cc3)CC2)cc1)c1ccc(Br)o1	-11%	-7	-90*	-4%	0%
COc1ccc(C(CCNCc2ccc(N(C)C)cc2)c2ccccc2OC)cc1 (centres undefined)	-6%	-99*	-5	1%	3%
Cc1ccccc1CSc1nc(-c2cccc(F)c2)nc2c1Cc1c(CO)cnc(C)c1O2	-10%	·	·	·	-16%
CC(=O)OCC1OC(C#Cc2ccccc2)C=CC1O (centres undefined)	-8%[15.3 µM]	·	·	·	·
CCOc1ccc(/C=N/NC(=O)c2ccc(Cn3cc([N+](=O)[O-])cn3)o2)cc1	?	10	-8	-11%	-4%
CC(NC(=O)CCc1nnc(-c2ccc(-c3ccccc3)cc2)o1)c1nccs1 (centres undefined)	-14%	16	-1	-3%	0%
CC(NC(=O)c1ccco1)C(=O)O (centres undefined)	·	-5	-116*	-1%	-6%
CCOC(=O)C1CCCN(Cc2c(C(=O)N3CCCCC3)nc3c(C)cccn23)C1 (centres undefined)	-4%	6	3	7%	6%
CCCCNc1c(-c2cccc(-c3cc(C(C)=O)cs3)c2)nc2cc(C)ccn12	·	-19	-71*	-28%	10%
CCCC(=O)N1CC(=O)Nc2ccc(F)cc2C1c1ccccc1 (centres undefined)	-7%	1	-87*	0%	2%
SMILES	Apoferritin bind	KCNH2 WT inh	KCNH2 3.1 block	S-ASM inh	mIDH1 inhibitor
CN(CC(=O)NC1CCCc2ccccc21)C1CCCCC1 (centres undefined)	-13%	0	-1	3%	0%
CCCN1CCN(C(=O)Cn2cnc3ccc(S(=O)(=O)N4CCC(C)CC4)cc3c2=O)CC1	-8%	-2	-85*	6%	-6%
CC(CCc1ccccc1)NC(=O)C(=O)NCCO (centres undefined)	-6%	8	-78*	3%	-4%
CC(=O)Nc1ccc(C)cc1-c1nc2ccccc2n(CC(=O)Nc2cc(Cl)ccc2C)c1=O	-11%	·	·	·	-7%
O=C(C1COc2ccccc2O1)N1CCN(c2ccc([N+](=O)[O-])cc2)CC1 (centres undefined)	·	3	-73*	-18%	-8%
CCCSc1cc(N2CCN(C)CC2)nc(-c2ccc(OC)cc2)n1	-23%	-26	-71*	-18%	-2%
COC(=O)C1=C(C)NC(c2c(O)ccc3ccccc23)C(C(=O)OC)=C1C (centres undefined)	-11%	8	-85*	7%	-1%
O=c1[nH]c2ccccc2n1CCC1CCCCC1	28µM*	-10	-2	-3%	7%
O=C(Nc1ccc(N=Nc2ccccc2)cc1)c1ccccc1Cl	-18%	-3	-98*	-6%	-1%
Cc1ccc(-c2[nH]n3c(=O)c4c(nc3c2C)CCCC4)cc1	-12%	2	10	-3%	-4%
COc1ccc(CN2CCC(C(=O)c3ccc(Cl)cc3)CC2)cc1	-18%	-110*	-97*	0%	17%
Cc1nn(-c2cccc(Cl)c2)c2c1C(c1ccncc1)C(C#N)=C(N)O2 (centres undefined)	-12%	-2	-3	0%	0%
CCn1c(SCC(=O)Nc2ccc3c(c2)OCCO3)nnc1-c1cccs1	?	-1	-81*	1%	13%
Cc1cc2c(cc3c(SCc4ccccc4Cl)nnc(C)n32)o1	-1%	·	·	·	-5%
COc1ccc(-c2nnc(C3CCN(S(=O)(=O)c4cccc(Cl)c4)CC3)o2)cc1	42%	·	·	·	-12%
Cc1cc(OCCCCCN2CCCC2)ccc1Cl	-18%	75	-86*	0%	-3%
COc1ccc(NC2C[C@H]3CCCC(=O)N4CC[C@@H](C2)[C@@H]34)cc1 (some centres undefined)	-13%[110 µM]	·	·	·	·
CCCCn1nc(C(=O)N(C)Cc2nc3ccccc3c(=O)[nH]2)c2ccccc2c1=O	·	-43	-75*	·	-4%
O/N=C(\c1ccc(Cl)cc1Cl)c1ncc(C(F)(F)F)cc1Cl	18µM*	-3	-26	-4%	-1%
CN(C)c1cccc(C(=O)N(C)C2CCCN(Cc3ccccc3F)C2)c1 (centres undefined)	-15%	-71*	7	6%	3%
CS(=O)(=O)Nc1cccc(-c2ccc3ncnc(Nc4ccc(F)cc4)c3c2)c1	3%	·	·	·	·
Cc1cccc(N2CCN(C(=O)Cn3nc(Cc4cccnc4)c4ccccc4c3=O)CC2)c1C	3%	·	·	·	2%
C[N+](C)(CCOc1ccccc1)Cc1ccccc1	·	-4	6	3%	-4%
